Data published in the supplement of paper PMC10849652.
The full data set covers some 7,900 targets. This sample favours those with a hit. About 0.6% of all pairs of compound and target were hits. A number with no mark means an inactive call.

Assays:
Experiment in all cases: log2 fold change, soluble protein after heating vs DMSO (PISA); higher = thermal stabilisation; K562 cells, 10 uM, 30 min; active = over 0.2 and 3.5 SD of the protein, either way, in both replicates (recomputed)
erlotinib = compound: C#Cc1cccc(Nc2ncnc3cc(OCCOC)c(OCCOC)cc23)c1 [erlotinib]
How it was run: (§1)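 K562 cells at 2×10^6 cells/mL were exposed to 10 μM compound for 30 min, then aliquots were heated for 3 min across 48°C-58°C, pooled, and extracted in PBS containing 0.5% NP-40 at 4°C. The supernatant after 21,000xg for 90 min was taken as soluble protein and measured by TMTpro 16plex LC-MS/MS with channel sums equalised. Thermal stability is reported relative to control samples, with values from duplicates. Fold changes are given on a log2 scale.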

[1] = compound: C/C(=N\NC(=O)C1=CC(=CC=C1)S(=O)(=O)N2CCOCC2)/C3=C(C=CC(=C3)Cl)O
How it was run: as §1

[2] = compound: C1=CC(=C(C=C1Cl)C2=NC3=NC=CN=C3C(=N2)NC4=CC=NC=C4)F
How it was run: as §1

[3] = compound: C1=CC(=CC=C1C2=NC3=C(N2)C=C(C=C3)C(=O)N)OC4=CC=C(C=C4)Cl
How it was run: as §1

[4] = compound: C1=CC2=C(C=CC(=C2)/C=C\3/C(=O)NC(=NCC4=CC=CS4)S3)N=C1
How it was run: as §1

[5] = compound: C1=CC2=NC=CN=C2C=C1/C=C/3\C(=O)NC(=O)S3
How it was run: as §1

[6] = compound: C1=CC=C(C=C1)C2=NC(=C(N2)C3=CC=NC=C3)C4=CC(=C(C=C4)Cl)O
How it was run: as §1

[7] = compound: C1=CC=C2C(=C1)C3=NNC4=CC=CC(=C43)C2=O
How it was run: as §1

[8] = compound: C1CCN(C1)C(=O)NC2=CC=CC(=C2)NC3=NC=C(C(=N3)NCCC4=CN=CN4)Br
How it was run: as §1

[9] = compound: C1CN(CCC1(CC2=CC=C(C=C2)Cl)N)C3=NC=NC4=C3C=CN4
How it was run: as §1

IRAK-1-4 Inhibitor I = compound: C1COCCN1CCN2C3=CC=CC=C3N=C2NC(=O)C4=CC(=CC=C4)[N+](=O)[O-] [IRAK-1-4 Inhibitor I]
How it was run: as §1

ibrutinib = compound: C=CC(=O)N1CCC[C@@H](n2nc(-c3ccc(Oc4ccccc4)cc3)c3c(N)ncnc32)C1 [ibrutinib]
How it was run: as §1

[10] = compound: CC(=O)c1cnc2ccc(-c3cc(Cl)c(O)c(Cl)c3)nc2c1N[C@H]1CC[C@H](CN(C)C)CC1
How it was run: as §1

ralimetinib = compound: CC(C)(C)Cn1c(N)nc2ccc(-c3[nH]c(C(C)(C)C)nc3-c3ccc(F)cc3)nc21 [ralimetinib]
How it was run: as §1

[11] = compound: CC(C)(O)CC(=O)NCCn1ccc2ncnc(Nc3ccc(Oc4cccc(C(F)(F)F)c4)c(Cl)c3)c21
How it was run: as §1

[12] = compound: CC(C)C1=C2N=C(C=C(N2N=C1)NCC3=CC=CC=C3)NCCCCCCN
How it was run: as §1

[13] = compound: CC(C)C[C@@H](C=O)NC(=O)[C@H](CC(C)C)NC(=O)[C@H](CC(C)C)NC(=O)OCc1ccccc1
How it was run: as §1

pinometostat = compound: CC(C)N(C[C@H]1O[C@@H](n2cnc3c(N)ncnc32)[C@H](O)[C@@H]1O)[C@H]1C[C@@H](CCc2nc3cc(C(C)(C)C)ccc3[nH]2)C1 [pinometostat]
How it was run: as §1

[14] = compound: CC1=C(C(CC(=O)N1)C2=CC=C(C=C2)C(F)(F)F)C(=O)NC3=C(C=C4C(=C3)C=NN4)F
How it was run: as §1

[15] = compound: CC1=C(C2=C(C=C1)C(=O)C3=CC=CC=C3N2CCCN)C
How it was run: as §1

UniProt P45984, sequence (P45984 whole entry, looked up): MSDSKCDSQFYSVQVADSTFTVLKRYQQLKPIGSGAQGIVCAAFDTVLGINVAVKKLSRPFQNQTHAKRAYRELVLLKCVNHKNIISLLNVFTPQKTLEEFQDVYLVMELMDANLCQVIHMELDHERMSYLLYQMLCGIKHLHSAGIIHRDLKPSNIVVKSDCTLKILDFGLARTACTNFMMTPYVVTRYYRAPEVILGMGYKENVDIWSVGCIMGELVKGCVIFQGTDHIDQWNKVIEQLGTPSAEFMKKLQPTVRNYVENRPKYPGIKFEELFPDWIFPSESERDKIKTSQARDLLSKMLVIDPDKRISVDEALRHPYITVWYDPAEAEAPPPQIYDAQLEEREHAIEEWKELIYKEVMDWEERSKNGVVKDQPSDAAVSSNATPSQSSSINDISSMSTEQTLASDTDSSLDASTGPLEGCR
UniProt O95373, sequence (O95373 whole entry, looked up): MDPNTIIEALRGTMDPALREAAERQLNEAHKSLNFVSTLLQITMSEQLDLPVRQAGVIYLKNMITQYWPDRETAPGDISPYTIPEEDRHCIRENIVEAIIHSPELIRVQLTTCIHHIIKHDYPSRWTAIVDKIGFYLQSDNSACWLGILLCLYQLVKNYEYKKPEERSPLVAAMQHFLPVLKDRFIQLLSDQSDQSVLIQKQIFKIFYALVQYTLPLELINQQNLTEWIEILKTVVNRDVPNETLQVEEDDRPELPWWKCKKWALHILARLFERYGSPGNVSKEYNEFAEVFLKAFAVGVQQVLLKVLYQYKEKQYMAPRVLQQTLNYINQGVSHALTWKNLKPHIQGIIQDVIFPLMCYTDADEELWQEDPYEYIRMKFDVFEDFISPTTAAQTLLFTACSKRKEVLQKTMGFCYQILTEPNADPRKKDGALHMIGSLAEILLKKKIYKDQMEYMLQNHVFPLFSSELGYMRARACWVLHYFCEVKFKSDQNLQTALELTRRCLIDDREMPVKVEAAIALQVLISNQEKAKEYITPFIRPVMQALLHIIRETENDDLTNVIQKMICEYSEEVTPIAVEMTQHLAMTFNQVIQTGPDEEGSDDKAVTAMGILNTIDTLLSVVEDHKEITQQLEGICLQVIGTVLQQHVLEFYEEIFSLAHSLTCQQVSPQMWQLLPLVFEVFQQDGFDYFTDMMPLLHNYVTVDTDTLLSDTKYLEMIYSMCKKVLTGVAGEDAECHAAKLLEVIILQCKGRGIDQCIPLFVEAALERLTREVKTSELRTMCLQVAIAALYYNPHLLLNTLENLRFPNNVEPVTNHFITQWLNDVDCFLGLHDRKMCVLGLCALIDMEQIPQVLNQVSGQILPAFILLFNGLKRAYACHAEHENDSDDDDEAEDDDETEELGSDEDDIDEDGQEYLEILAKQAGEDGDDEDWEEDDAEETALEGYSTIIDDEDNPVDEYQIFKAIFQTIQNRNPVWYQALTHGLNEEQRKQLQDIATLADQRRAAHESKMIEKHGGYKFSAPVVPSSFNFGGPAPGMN
UniProt Q9BY66, sequence (Q9BY66 whole entry, looked up): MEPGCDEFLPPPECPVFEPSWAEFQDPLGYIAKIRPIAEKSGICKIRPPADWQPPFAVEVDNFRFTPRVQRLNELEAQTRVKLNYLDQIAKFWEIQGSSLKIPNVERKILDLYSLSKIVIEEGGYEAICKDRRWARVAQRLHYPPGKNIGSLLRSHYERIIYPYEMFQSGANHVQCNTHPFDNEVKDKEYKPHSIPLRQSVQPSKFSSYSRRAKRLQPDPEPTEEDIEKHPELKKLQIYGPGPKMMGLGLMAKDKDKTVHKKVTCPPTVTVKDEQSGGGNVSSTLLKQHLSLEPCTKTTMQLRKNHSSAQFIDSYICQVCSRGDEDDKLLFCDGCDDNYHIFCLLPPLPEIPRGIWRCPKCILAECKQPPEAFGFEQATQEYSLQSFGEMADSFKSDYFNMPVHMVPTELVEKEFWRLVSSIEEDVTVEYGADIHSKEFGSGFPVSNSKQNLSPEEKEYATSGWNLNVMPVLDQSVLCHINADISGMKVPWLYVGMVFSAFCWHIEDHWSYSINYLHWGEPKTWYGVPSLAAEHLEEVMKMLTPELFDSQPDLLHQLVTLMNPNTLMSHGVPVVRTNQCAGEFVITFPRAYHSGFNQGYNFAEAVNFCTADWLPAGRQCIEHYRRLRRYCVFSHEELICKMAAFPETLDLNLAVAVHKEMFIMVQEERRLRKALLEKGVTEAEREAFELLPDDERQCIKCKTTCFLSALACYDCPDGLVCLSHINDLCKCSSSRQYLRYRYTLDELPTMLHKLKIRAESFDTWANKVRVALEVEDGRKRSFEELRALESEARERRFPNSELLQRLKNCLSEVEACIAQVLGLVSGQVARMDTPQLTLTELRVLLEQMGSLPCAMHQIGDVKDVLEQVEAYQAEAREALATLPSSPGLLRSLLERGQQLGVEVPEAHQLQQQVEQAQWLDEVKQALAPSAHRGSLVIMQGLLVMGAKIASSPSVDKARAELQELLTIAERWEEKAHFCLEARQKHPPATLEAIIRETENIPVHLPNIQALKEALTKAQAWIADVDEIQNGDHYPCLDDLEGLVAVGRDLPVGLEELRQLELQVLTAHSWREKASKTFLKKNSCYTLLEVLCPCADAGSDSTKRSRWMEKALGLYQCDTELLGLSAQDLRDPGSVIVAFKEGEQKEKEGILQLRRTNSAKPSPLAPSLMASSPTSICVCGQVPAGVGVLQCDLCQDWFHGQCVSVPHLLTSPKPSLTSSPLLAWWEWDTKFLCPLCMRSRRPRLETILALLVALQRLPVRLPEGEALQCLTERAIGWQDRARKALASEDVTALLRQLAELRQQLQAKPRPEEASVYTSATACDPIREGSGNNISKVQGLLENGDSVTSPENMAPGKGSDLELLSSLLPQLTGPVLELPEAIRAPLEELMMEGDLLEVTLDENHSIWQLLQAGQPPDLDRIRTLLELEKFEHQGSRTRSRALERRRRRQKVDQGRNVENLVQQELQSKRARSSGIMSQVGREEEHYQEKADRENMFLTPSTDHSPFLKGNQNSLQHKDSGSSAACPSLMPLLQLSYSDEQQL
UniProt O95568, sequence (O95568 whole entry, looked up): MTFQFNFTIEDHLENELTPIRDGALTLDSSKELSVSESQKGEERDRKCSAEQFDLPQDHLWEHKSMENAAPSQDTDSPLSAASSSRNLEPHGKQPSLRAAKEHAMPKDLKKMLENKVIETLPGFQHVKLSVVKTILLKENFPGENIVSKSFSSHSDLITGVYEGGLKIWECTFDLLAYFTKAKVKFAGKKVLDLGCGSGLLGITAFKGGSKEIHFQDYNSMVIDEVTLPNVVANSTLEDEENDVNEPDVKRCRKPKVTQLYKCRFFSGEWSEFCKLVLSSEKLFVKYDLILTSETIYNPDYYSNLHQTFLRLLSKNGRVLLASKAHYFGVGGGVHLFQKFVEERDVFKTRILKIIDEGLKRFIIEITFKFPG
UniProt Q9H6V9, sequence (Q9H6V9 whole entry, looked up): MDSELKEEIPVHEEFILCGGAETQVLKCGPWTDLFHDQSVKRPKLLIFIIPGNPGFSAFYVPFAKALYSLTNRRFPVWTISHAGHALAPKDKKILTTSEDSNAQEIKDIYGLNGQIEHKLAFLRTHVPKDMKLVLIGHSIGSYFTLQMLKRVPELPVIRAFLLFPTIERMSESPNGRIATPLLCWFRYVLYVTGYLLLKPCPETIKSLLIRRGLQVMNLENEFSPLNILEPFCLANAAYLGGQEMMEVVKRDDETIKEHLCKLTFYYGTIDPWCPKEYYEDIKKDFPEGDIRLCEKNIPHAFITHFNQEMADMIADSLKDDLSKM
UniProt Q96PV6, sequence (Q96PV6 whole entry, looked up): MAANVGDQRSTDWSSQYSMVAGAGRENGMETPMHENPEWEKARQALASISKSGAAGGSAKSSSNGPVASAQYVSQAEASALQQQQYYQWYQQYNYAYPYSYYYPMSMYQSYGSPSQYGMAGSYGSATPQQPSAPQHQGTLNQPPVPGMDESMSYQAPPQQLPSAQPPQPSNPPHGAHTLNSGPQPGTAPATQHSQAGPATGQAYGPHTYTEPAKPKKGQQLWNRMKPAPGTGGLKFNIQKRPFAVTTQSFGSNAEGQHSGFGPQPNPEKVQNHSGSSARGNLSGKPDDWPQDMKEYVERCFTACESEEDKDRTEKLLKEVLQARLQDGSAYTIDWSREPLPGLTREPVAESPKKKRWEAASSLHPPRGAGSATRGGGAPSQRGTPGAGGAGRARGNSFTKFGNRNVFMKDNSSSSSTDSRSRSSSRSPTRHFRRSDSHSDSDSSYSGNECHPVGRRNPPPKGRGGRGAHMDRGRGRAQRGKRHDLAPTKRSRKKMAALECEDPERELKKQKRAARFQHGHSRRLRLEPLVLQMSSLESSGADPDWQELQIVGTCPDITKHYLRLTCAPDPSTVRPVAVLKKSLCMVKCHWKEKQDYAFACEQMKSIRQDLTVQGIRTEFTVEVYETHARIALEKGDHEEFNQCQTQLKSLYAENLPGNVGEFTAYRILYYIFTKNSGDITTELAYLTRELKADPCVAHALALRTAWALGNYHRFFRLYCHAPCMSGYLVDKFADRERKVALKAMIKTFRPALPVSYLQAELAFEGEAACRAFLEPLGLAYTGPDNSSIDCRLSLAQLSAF
UniProt Q96LU5, sequence (Q96LU5 whole entry, looked up): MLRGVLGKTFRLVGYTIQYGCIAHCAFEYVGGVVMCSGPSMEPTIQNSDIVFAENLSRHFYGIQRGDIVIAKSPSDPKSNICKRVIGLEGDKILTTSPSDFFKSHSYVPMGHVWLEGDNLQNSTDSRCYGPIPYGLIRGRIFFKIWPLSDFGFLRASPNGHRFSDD
UniProt O43513, sequence (O43513 whole entry, looked up): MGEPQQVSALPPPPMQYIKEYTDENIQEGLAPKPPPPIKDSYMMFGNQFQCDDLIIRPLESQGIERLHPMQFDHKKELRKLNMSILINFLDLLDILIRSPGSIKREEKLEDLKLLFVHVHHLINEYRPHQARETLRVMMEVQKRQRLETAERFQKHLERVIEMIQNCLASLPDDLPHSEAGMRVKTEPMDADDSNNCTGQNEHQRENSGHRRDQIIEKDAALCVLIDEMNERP

Target | log2 fold change (erlotinib) | log2 fold change [1] | log2 fold change [2] | log2 fold change [3] | log2 fold change [4] | log2 fold change [5] | log2 fold change [6] | log2 fold change [7] | log2 fold change [8] | log2 fold change [9] | log2 fold change (IRAK-1-4 Inhibitor I) | log2 fold change (ibrutinib) | log2 fold change [10] | log2 fold change (ralimetinib) | log2 fold change [11] | log2 fold change [12] | log2 fold change [13] | log2 fold change (pinometostat) | log2 fold change [14] | log2 fold change [15]
LBR (UniProt Q14739) | 0.009 | 0.122 | 0.043 | -0.016 | 0.029 | 0.034 | 0.059 | -0.002 | 0.037 | 0.21 | -0.044 | -0.092 | 0.038 | -0.001 | -0.211 | -0.168 | -0.083 | 0.211 | -0.036 | 0.188
MED7 (UniProt O43513) | 0.065 | -0.109 | 0.041 | 0.053 | 0.065 | 0.015 | 0.017 | -0.152 | -0.114 | 0.039 | 0.042 | 0.042 | 0.001 | 0.113 | 0.022 | -0.078 | -0.068 | 0.113 | 0.403 (active) | 0.119
LENG8 (UniProt Q96PV6) | -0.072 | 0.133 | 0.091 | 0.108 | -0.024 | -0.037 | -0.141 | 0.096 | 0.152 | -0.229 | -0.122 | 0 | -0.173 | -0.13 | -0.389 | -0.646 (active) | 0.107 | -0.071 | 0.031 | 0.15
KSR1 (UniProt Q8IVT5) | 0.082 | 0.004 | 0.044 | -0.044 | 0.162 | 0.058 | 0.185 | -0.106 | -0.088 | 0.058 | -0.07 | -0.084 | -0.807 (active) | 0.065 | -0.231 | -0.085 | 0.085 | 0.035 | 0.011 | 0.044
MAPK9 (UniProt P45984) | 0.007 | 0.027 | 0.031 | -0.02 | 0 | -0.02 | -0.026 | 0.202 | 0.063 | 0.016 | -0.002 | -0.016 | 0.278 (active) | 0.208 | 0.005 | -0.037 | -0.032 | -0.032 | -0.022 | 0
MAPK14 isoform 2 (UniProt Q16539) | 0.313 | -0.051 | 0.936 (active) | -0.136 | 0.01 | -0.013 | 1 (active) | 0.207 | 0.021 | -0.102 | -0.011 | 0.001 | 1.01 (active) | 1.48 (active) | -0.096 | -0.218 | -0.089 | -0.141 | -0.152 | -0.013
KCTD2 (UniProt Q14681) | 0.177 | -0.154 | -0.125 | -0.126 | 0.158 | -0.062 | 0.055 | -0.106 | 0.26 | -0.005 | -0.03 | 0.058 | -0.054 | 0 | -0.015 | 0.016 | 0.171 | 0.052 | -0.049 | -0.028
LDAH isoform 2 (UniProt Q9H6V9) | 0.116 | 0.052 | -0.101 | -0.041 | 0.047 | 0 | 0.018 | 0 | 0.06 | -0.006 | 0.039 | 0.066 | -0.039 | 0.077 | 0.464 (active) | -0.286 (active) | 0.019 | 0 | -0.053 | 0.073
IPO13 (UniProt O94829) | -0.045 | -0.018 | 0.05 | -0.037 | 0.025 | 0.021 | -0.059 | -0.033 | 0.013 | -0.062 | -0.005 | -0.1 | 0.066 | 0.103 | -0.226 | -0.281 (active) | 0.002 | 0.015 | -0.026 | -0.04
METTL18 (UniProt O95568) | -0.042 | -0.037 | -0.08 | 0.027 | 0.038 | 0.046 | -0.039 | -0.06 | 0.028 | 0.078 | 0.01 | 0.019 | 0.013 | -0.036 | 0.016 | -0.009 | -0.003 | 0.023 | 0.065 | 0.072
MAP2K3 isoform 3 (UniProt P46734) | -0.011 | 0.05 | 0.002 | 0.009 | 0.036 | 0.017 | 0.046 | -0.057 | 0.016 | -0.006 | 0.012 | 0.032 | -0.457 (active) | 0.02 | 0.059 | -0.035 | -0.022 | -0.012 | 0.064 | -0.032
KHDRBS1 (UniProt Q07666) | -0.023 | 0.042 | -0.076 | 0.029 | -0.088 | 0.046 | 0.027 | 0.014 | -0.029 | -0.084 | -0.069 | 0.038 | -0.002 | 0.016 | 0.073 | -0.039 | 0.017 | -0.052 | -0.012 | 0.621 (active)
IMMP1L (UniProt Q96LU5) | 0.053 | -0.018 | 0.01 | -0.017 | 0.104 | -0.022 | -0.084 | -0.046 | 0.041 | 0.013 | 0.006 | 0.043 | 0.002 | 0.031 | 0.03 | 0.026 | 0.112 | -0.033 | 0.06 | 0.199
KDM5D isoform 3 (UniProt Q9BY66) | -0.036 | -0.142 | 0.067 | -0.147 | 0.121 | -0.034 | -0.005 | 0.026 | 0.035 | 0.022 | -0.042 | -0.222 | -0.05 | -0.083 | -0.155 | 0.036 | 0.114 | -0.047 | 0.043 | -0.103
KPNA4 (UniProt O00629) | 0.016 | 0.023 | 0.037 | 0.023 | 0.005 | 0.03 | 0.027 | -0.024 | 0.003 | 0.003 | 0.008 | -0.016 | -0.057 | -0.048 | 0.028 | -0.063 | -0.02 | -0.001 | 0.041 | -0.347 (active)
IPO7 (UniProt O95373) | -0.015 | 0.078 | 0.034 | -0.003 | 0.01 | 0.056 | 0.026 | -0.019 | -0.004 | -0.05 | 0 | -0.063 | -0.021 | 0.032 | -0.153 | -0.309 (active) | -0.069 | 0.012 | 0 | -0.221 (active)
